Source: PubChem BioAssay (EPA / NIEHS)
Some structures have more than one record in an assay (separate samples or runs), and their calls can disagree. The source made the active and inactive calls. The calls were made as follows: active = hit-call score of the fitted dose curve at least 0.9, where 1 is the maximum; inactive = score below 0.9.

assay: ATG_GRE_CIS: Attagene CIS-FACTORIAL HepG2 Assay for human Glucocorticoid Response Elements (GRE) (AID 2282947); conditions: HepG2 GRE cis-reporter, Attagene multiplex mRNA; actives raise or lower the signal
Method: ATG_CIS is a cell-based, multiplexed-readout assay that uses HepG2, a human liver cell line, with measurements taken at 24 hours after chemical dosing in a 24-well plate.ATG_GRE_CIS is one of 52 assay component(s) measured or calculated from the ATG_CIS assay. It is designed to make measurements of mRNA induction, a form of inducible reporter, as detected with fluorescence intensity signals by Reverse transcription polymerase chain reaction (RT-PCR) and Capillary electrophoresis technology.Data from the assay component ATG_GRE_CIS was analyzed into 1 assay endpoint. This assay endpoint, ATG_GRE_CIS, was analyzed with bidirectional fitting relative to DMSO as the negative control and baseline of activity. Using a type of inducible reporter, measures of mRNA for gain or loss-of-signal activity can be used to understand the reporter gene at the transcription factor-level as they relate to the gene NR3C1. Furthermore, this assay endpoint can be referred to as a primary readout, because this assay has produced multiple assay endpoints where this one serves a reporter gene function. To generalize the intended target to other relatable targets, this assay endpoint is annotated to the nuclear receptor intended target family, where the subfamily is steroidal.
Human liver HepG2 cells are transiently transfected with multiple reporter transcription units (MRTUs) in 6-well plates using FuGene 6 reagent (Roche; 3 ml FuGene/1 mg DNA). The MRTU constructs are regulated by a cis-regulating element (promoter). […] A major difference between the CIS and TRANS system is that in CIS activities of endogenous TFs are measured, whereas the TRANS assay evaluates changes in activities of exogenous, chimeric NR-Gal4 proteins. […] At the end of 24 hour incubation, total RNA was isolated using TriZol reagent (Invitrogen). The isolated RNA is then reverse-transcribed using oligo(dT) primer and Mo-MLV reverse transcriptase (Invitrogen) with DNAse I (Ambion) treatment for 30 min. The one-tenth of the produced cDNA was amplified by PCR using Taq DNA polymerase (Invitrogen) and two reporter sequence-specific primers. The PCR products were fluorescently labeled by primer extension with 6-arboxyfluorescein (6-FAM) 5'-labeled reporter sequence-specific primer (2 min at 95 C, 20 s at 68 C and 10 min at 72 C) and these products were digested with 5U of HpaI (New England Biolabs) for 2h at 37 C. The fragments were purified using Qiaquick PCR columns (Qiagen), analyzed on an ABI 3130xL genetic analyzer (Applied Biosystems) with peak positions identified by using a set of X-rhodamine (ROX)-labeled MapMarker1000 molecular weight standards (BioVentures). The raw capillary electrophoresis data was processed using Attagraph software (Attagene).

| SMILES | outcome | AC50 |
| --- | --- | --- |
| C=C(C)C(=O)OCC(F)(F)C(F)(F)C(F)(F)C(F)(F)C(F)(F)C(F)(F)C(F)(F)F | inactive | – |
| CCc1ccc(C(c2ccc(CC)cc2)C(Cl)Cl)cc1 | inactive | – |
| O=S(=O)(OCC(F)F)C(F)(F)F | inactive | – |
| O=C(O)C(F)(F)C(F)(F)C(F)(F)C(F)(F)F | inactive | – |
| O=P(O)(O)OCCC(F)(F)C(F)(F)C(F)(F)C(F)(F)C(F)(F)C(F)(F)F | inactive | – |
| CS(C)(=O)=O | inactive | – |
| O=C(O)C(F)(F)C(F)(F)C(F)(F)C(F)(F)C(F)(F)C(F)(F)C(F)(F)C(F)(F)Cl | inactive | – |
| CC(C)OC(=O)c1ccccc1C(=O)OC(C)C | inactive | – |
| Nc1ccc(S(=O)(=O)Nc2nccs2)cc1 | inactive | – |
| CC(C)=CCCC(C)CCOC(=O)C(C)C (stereo not given) | inactive | – |
| OCC(F)(F)C(F)(F)C(F)(F)F | inactive | – |
| N=C(N)C(F)(F)C(F)(F)C(F)(F)C(F)(F)C(F)(F)C(F)(F)C(F)(F)F | inactive | – |
| CCCCCCCCC(F)(F)C(F)(F)C(F)(F)C(F)(F)C(F)(F)C(F)(F)F | inactive | – |
| CCc1c(Br)c(Br)c(Br)c(Br)c1Br | inactive | – |
| CC(=O)Nc1ccc(N=Nc2cc(C)ccc2O)cc1 | inactive | – |
| O=S(=O)(OCCOC(F)(F)F)C(F)(F)F | inactive | – |
| C=C(C)C(=O)OCCC(F)(F)C(F)(F)C(F)(F)C(F)(F)C(F)(C(F)(F)F)C(F)(F)F | inactive | – |
| CCCCC(CC)COP(=O)(O)OCC(CC)CCCC (stereo not given) | inactive | – |
| O=C(O)C(F)(F)C(F)(F)C(F)(F)C(F)(F)C(F)(F)C(F)(F)C(F)(F)C(F)(F)C(F)(F)C(F)F | inactive | – |
| O=C(O)C(F)(F)C(F)(F)OC(F)(F)F | inactive | – |

| SMILES | outcome | AC50 |
| --- | --- | --- |
| Cc1ccc(S(=O)(=O)OCC(F)(F)C(F)(F)C(F)(F)C(F)(F)C(F)(F)C(F)F)cc1 | inactive | – |
| FC1CC(F)(F)C(F)(F)C1(F)F (stereo not given) | inactive | – |
| FC(F)(F)C(F)(F)C(F)(F)C(F)(F)C(F)(F)C(F)(F)CCS | inactive | – |
| O=C(O)C(F)(F)C(F)(F)C(F)F | inactive | – |
| CC(C)(C)c1ccc(OC2CCCCC2O)cc1 (stereo not given) | inactive | – |
| CCCCCCOC(=O)c1ccccc1O | inactive | – |
| COC(=O)CCC(F)(F)C(F)(F)C(F)(F)C(F)(F)F | inactive | – |
| CN(C)Cc1ccccc1O | inactive | – |
| O=C(O)C(F)(F)C(F)(F)C(F)(F)C(F)(F)C(F)(F)C(F)(F)C(F)(F)C(F)(F)C(F)(F)C(F)(F)C(F)(F)C(F)(F)F | inactive | – |
| OCCCC(F)(F)C(F)(F)C(F)(F)C(F)(F)C(F)(F)C(F)(F)C(F)(F)F | inactive | 96.3 µM (active) |
| C=C(C)C(=O)OCC(F)(F)C(F)(F)C(F)(F)F | inactive | – |
| Nc1cc(Cl)c(N)c(Cl)c1 | inactive | – |
| C=CC(F)(F)C(F)(F)C(F)(F)C(F)(F)C(F)(F)C(F)(F)C(F)(F)C(F)(F)F | inactive | – |
| C=CC(=O)OCC(F)(F)C(F)(F)C(F)(F)C(F)(F)C(F)(F)C(F)(F)C(F)(F)F | inactive | – |
| O=C(Cl)C(F)(F)C(F)(F)C(F)(F)C(F)(F)C(F)(F)C(F)(F)C(F)(F)C(F)(F)F | inactive | – |
| CC(C)c1ccccc1N | inactive | – |
| O=C(O)C(F)(F)C(F)(F)C(F)(F)F | inactive | – |
| NC(=O)C(F)(F)C(F)(F)C(F)(F)C(F)(F)F | inactive | – |
| FC(F)(F)C(F)(F)C(F)(F)N(C(F)(F)C(F)(F)C(F)(F)F)C(F)(F)C(F)(F)C(F)(F)F | inactive | – |
